Laboratory results published in PubChem BioAssay AID651820 (National Center for Advancing Translational Sciences (NCATS), 2012).
Out of some 340,000 compounds screened, about 12,000 (3.5%) were called active. Entries that show only a call come without a potency. Not shown: some 18% with an inconclusive outcome. Calls follow the shape of the dose curve; as a rule, active = well fitted inhibition curve with a large enough effect; inconclusive = small, poorly fitted or top-dose-only effect, or another doubt; inactive = no such curve, though single readings can be large or run the other way. Many of the other results were omitted from the sample, so actives are more common in it than they were.

Experiment: qHTS Assay for Inhibitors of Hepatitis C Virus (HCV)
Conditions: Huh7.5.1 HCVcc-Cre infection, luciferase reporter, 44 h; series mostly up to 41.8 µM
Excerpt: Hepatitis C virus (HCV) infects about 200 million people in the world. Many infected people progress to chronic liver disease including cirrhosis with a risk of developing liver cancer. To date, there is no effective vaccine for hepatitis C. Current therapy based on interferon is only effective in about half of the patients and is associated with significant adverse effects. The fraction of people with HCV who can complete a successful treatment is estimated to be no more than 10 percent. Recent development of direct-acting antivirals against HCV, such as protease and polymerase inhibitors, is promising but still requires combination with peginterferon and ribavirin for maximal efficacy. In addition, these agents are associated with high rate of resistance and many have significant side effects. Due to the lack of a culture system for infectious HCV, the search for new HCV drugs has been greatly hampered. […] High-throughput screening (HTS) with an infectious HCV system would cover the complete spectrum of potentially druggable targets in all stages of HCV lifecycle, and would have more biological relevance than other cell-based assays. Moreover, targeting several key processes in the viral life cycle may not only increase antiviral efficacy; more importantly, it may also reduce the capacity of the virus to develop resistance to the compound. The goal of this project is to identify novel HCV inhibitors as new therapies for hepatitis C, using a highly sensitive and specific assay platform which is based on a HCV infectious cell culture system established in the laboratory and adapted for high-throughput HCV drug screen. NIH Chemical Genomics Center [NCGC] NIH Molecular Libraries Probe Centers Network [MLPCN] MLPCN Grant: MH095511 Assay Submitter (PI): Jake Liang, NIDDK
The assay will start with plating 1,000 cells/well in 3 µL volume and culture for 4 h. Then 23 nL of compounds from the library collection will be added to each well, followed by adding 2.5 µL of HCVcc-Cre virus (~ 0.5 moi) and further cultured for 44 h before the luciferase assay. A volume of 4.5 µL luciferase substrates will be added to each well and the plates will be incubated at room temperature for 15 min. and then read for 15 sec. for the luciferase activity
In the case of COC(=O)C1=C(C)N(Cc2ccccc2)C(=NCCCOC(C)C)N[C@H]1c1ccccc1, the Potency is reported as “inactive”. In the case of CCOC(=O)c1sc(N)c(C#N)c1COC(=O)C1=COCCO1, the Potency is reported as “inactive”. With Cc1noc(C)c1COc1ccc(C(=O)NCCOc2ccccc2)cc1 the Potency was “inactive”. In the case of CCOC(=O)CSc1nc2c(sc(=S)n2CCc2ccccc2)c(=O)n1Cc1ccco1, the Potency is reported as 14.1 µM (active). With CCOC(=O)C1(Cc2cccc(OC)c2)CCN(C(C)COC)CC1 (stereo unspecified) the Potency was “inactive”. For O=C(C1CCCO1)N1CCN(C(=S)Nc2cccc(Cl)c2)CC1 (stereo unspecified), the Potency was “inactive”. In the case of Cc1occc1C(=O)Nc1cccc(S(=O)(=O)N2CCOCC2)c1, the Potency is reported as “inactive”. With CCn1c(Cc2ccccc2)nnc1SCc1nc2ccccc2c(=O)[nH]1 the Potency was “inactive”. With COc1ccc(CCNC(=O)C(=O)NCC2OCCN2S(=O)(=O)c2cccs2)cc1OC (stereo unspecified) the Potency was “inactive”. In the case of O=C(Nc1ccc(N2CCOCC2)cc1)c1ccc(-c2ccccc2[N+](=O)[O-])o1, the Potency is reported as 11.2 µM (active). In the case of CCN1C(=O)[C@@H]2[C@@H](c3ccc(-c4ccc(OC)cc4)c(OC)c3)N3CCC[C@@]3(C(=O)OC)[C@@H]2C1=O, the Potency is reported as “inactive”. In the case of CC(C)(CCl)C(=O)Nc1ccc(Sc2ccc(F)cc2)cc1, the Potency is reported as “inactive”. For Clc1ccc(Nc2ccc3ccccc3n2)cc1, the Potency was “inactive”. For CC(C)[C@@H](C(=O)OCC(=O)c1ccc2c(c1)NC(=O)CO2)N1C(=O)c2ccccc2C1=O, the Potency was “inactive”. With N/C(=N\OC(=O)CCc1ccccc1)c1cccnc1 the Potency was “inactive”. For Cc1ccc(C2(C)NC(=O)N(CC(=O)N3CC(=O)Nc4ccccc43)C2=O)cc1 (stereo unspecified), the Potency was “inactive”. With Cc1sc2ncnc(N3CCC(C(=O)Nc4ccc(F)cc4Cl)CC3)c2c1C the Potency was 11.2 µM (active). With COCCN(CCOC)C(=S)Nc1ccccc1Cl the Potency was “inactive”. In the case of Nc1ncnc2c1ncn2[C@@H]1O[C@H](CNS(=O)(=O)c2ccc(-c3ccno3)s2)[C@@H](O)[C@H]1O, the Potency is reported as “inactive”. With COc1ccc(C)cc1NC(=O)CN1c2cccc3cccc(c23)S1(=O)=O the Potency was “inactive”. For O=C(COc1ccc(Cl)cc1)N1CCN(S(=O)(=O)c2ccc(Cl)cc2)CC1, the Potency was “inactive”. With Cc1nc(/N=C(\N)NC(=O)NC2CCCCC2)nc2ccccc12 the Potency was 11.2 µM (active). With CC1C(C)N(C(=O)CCl)c2ccccc2N1C(=O)CCl (stereo unspecified) the Potency was 4.47 µM (active). For O=C(Nc1ccccc1Cl)Nn1cnnc1, the Potency was “inactive”. With O=C(NCC1CCCO1)c1ccc2ccccc2n1 (stereo unspecified) the Potency was “inactive”. For CC1(C)C/C(=N/Nc2ccc([N+](=O)[O-])cc2[N+](=O)[O-])C(C)(C)O1, the Potency was “inactive”. With Cc1ccc(NC(=O)c2csc3c2CCCC3)cc1 the Potency was “inactive”. In the case of Cc1cc(C)cc(OCC(=O)OCC(=O)NC2CCCC2)c1, the Potency is reported as “inactive”. With O=C1c2ccccc2C(=O)C1C(=O)C1CC1 the Potency was “inactive”. For O=C1C=C(c2ccnc3cc(Cl)ccc23)C[C@@H](c2ccc3c(c2)OCO3)C1, the Potency was 3.16 µM (active). With CC1=C(C(=O)OCc2ccccc2)C(c2ccc(C(F)(F)F)cc2)NC(=O)N1CCCCCC(=O)O (stereo unspecified) the Potency was “inactive”. In the case of O=C(COC(=O)c1cc(S(=O)(=O)N2CCOCC2)ccc1F)NC1CC1, the Potency is reported as “inactive”. In the case of O=C(CN1C(=O)NC2(CCCC2)C1=O)Nc1cc(C(F)(F)F)ccc1N1CCOCC1, the Potency is reported as “inactive”. For Cc1noc(C)c1NC(=O)Nc1ccc2c(c1)C(=O)N([C@H](C)CO)C[C@H](C)[C@@H](CN(C)S(=O)(=O)c1cn(C)cn1)O2, the Potency was “inactive”. For CC(C)(C)OC(=O)C1=C(CO)CS[C@@H]2[C@H](NC(=O)Cc3ccccc3)C(=O)N12, the Potency was “inactive”. With COc1ccccc1OCCn1c(SCC(N)=O)nc2ccccc21 the Potency was “inactive”. With COc1ccc(CCNC(=O)c2ccccc2-c2ccccc2C(=O)O)cc1OC the Potency was “inactive”. In the case of COc1ccc(-c2cnc(SCCNC(=O)c3ccc4c(c3)OCO4)[nH]2)cc1, the activity change, negative = inhibition is reported as 14.4% [at 8.37 µM] (inactive). In the case of c1csc(-c2cn3c(n2)SCC3)c1, the Potency is reported as “inactive”. In the case of Cc1cc(NC(=O)CSc2nnc(-c3ccco3)n2N)no1, the Potency is reported as “inactive”. With Cn1c(N)c(C(=O)COC(=O)/C=C/c2cccc(C(F)(F)F)c2)c(=O)n(C)c1=O the Potency was “inactive”. For O=C(Nc1nc(-c2ccc3c(c2)OCO3)cs1)c1ccncc1, the Potency was 12.6 µM (active). For CCOc1ccc2nc(N(CCCN(C)C)C(=O)c3ccc(C(=O)c4ccccc4)cc3)sc2c1, the Potency was “inactive”. For COc1cc(OC)c(NC(=O)c2ccc(Br)o2)cc1Cl, the Potency was 11.2 µM (active). In the case of c1ccc(-c2c[nH]c(-c3ccccc3)c2)cc1, the Potency is reported as “inactive”. In the case of CCN(CC(=O)Nc1cc(Cl)ccc1C)C(=O)CSCc1ccccc1, the Potency is reported as “inactive”. For CC(NC(=O)c1ccccc1)C(=O)OCC(=O)Nc1cccc(S(=O)(=O)N2CCCC2)c1 (stereo unspecified), the Potency was “inactive”. For CC1CN(Cc2ccccc2)C(=S)NC1=O (stereo unspecified), the Potency was “inactive”. In the case of C#CCOCCOCCOCCNc1nc(N2CCN(C(=O)Cn3cc(CCO)nn3)CC2)nc(N2CCN(C(=O)Cn3cc(CCCN=C(N)N)nn3)CC2)n1, the Potency is reported as “inactive”. With OCCCNc1nccc(-c2cc(Nc3cccc(Cl)c3)ncn2)n1 the Potency was 2.82 µM (active). For CC1Sc2ccc(C(=O)NCc3ccccc3Cl)cc2NC1=O (stereo unspecified), the Potency was “inactive”.
